This note sets out measurements from ChEMBL document CHEMBL1961873, “Compounds: GSK PKIS; Assays: Nanosyn kinase panel” (2012).

Experiment [1] has as its target Death-associated protein kinase 1 (Homo sapiens) (UniProt P53355). Conditions: at 1 µM.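 Note: each value is a mean inhibition figure.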
In experiment [2] the target is T1, Serine/threonine-protein kinase DCLK2 (Homo sapiens) (UniProt Q8N568).
T1 sequence (whole entry): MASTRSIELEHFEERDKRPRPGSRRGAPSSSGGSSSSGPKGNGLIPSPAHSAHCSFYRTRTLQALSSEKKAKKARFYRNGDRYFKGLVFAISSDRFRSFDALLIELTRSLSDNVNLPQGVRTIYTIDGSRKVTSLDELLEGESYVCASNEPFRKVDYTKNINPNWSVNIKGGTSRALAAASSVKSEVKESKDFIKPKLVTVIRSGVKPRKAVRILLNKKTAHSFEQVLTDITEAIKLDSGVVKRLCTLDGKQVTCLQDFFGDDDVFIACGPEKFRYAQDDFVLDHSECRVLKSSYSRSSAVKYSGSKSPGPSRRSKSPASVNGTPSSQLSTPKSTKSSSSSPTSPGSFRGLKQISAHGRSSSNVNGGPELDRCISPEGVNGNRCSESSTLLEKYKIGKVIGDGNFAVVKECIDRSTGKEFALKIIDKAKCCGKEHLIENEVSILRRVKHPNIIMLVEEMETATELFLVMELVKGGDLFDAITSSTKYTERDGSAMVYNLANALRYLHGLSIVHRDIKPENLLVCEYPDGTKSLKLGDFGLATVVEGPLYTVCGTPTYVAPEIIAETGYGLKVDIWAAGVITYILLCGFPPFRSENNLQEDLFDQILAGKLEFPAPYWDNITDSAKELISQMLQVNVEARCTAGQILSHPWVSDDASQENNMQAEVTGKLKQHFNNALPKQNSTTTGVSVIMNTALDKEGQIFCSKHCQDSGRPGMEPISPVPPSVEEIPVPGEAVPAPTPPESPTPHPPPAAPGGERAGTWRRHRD
Conditions: at 0.1 µM.

Experiment [3] concerns the target T1, Serine/threonine-protein kinase DCLK2 (Homo sapiens). Conditions: at 1 µM.
Experiment [4] addresses MAP kinase-activated protein kinase 2 (Homo sapiens) (UniProt P49137). Conditions: at 0.1 µM.
For experiment [5] the target is unchanged. Conditions: at 1 µM.
For experiment [6], the target named is MAP kinase-activated protein kinase 3 (Homo sapiens) (UniProt Q16644). Conditions: at 0.1 µM.
MAP kinase-activated protein kinase 3 (Homo sapiens), sequence (Q16644 whole entry, looked up): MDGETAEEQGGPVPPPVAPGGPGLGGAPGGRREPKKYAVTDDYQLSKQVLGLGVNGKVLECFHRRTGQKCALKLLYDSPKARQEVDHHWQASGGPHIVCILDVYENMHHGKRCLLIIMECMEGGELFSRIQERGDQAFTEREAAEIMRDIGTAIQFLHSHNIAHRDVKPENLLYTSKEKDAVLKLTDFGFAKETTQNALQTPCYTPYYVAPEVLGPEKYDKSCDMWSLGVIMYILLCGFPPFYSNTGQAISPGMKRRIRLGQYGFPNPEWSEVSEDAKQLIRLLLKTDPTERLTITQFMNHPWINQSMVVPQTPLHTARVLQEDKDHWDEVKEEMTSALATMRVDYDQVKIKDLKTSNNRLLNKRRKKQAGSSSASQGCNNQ
The target is the same in experiment [7]. Conditions: at 1 µM.
Experiment [8] addresses Serine/threonine-protein kinase MARK1 (Homo sapiens) (UniProt Q9P0L2). Conditions: at 0.1 µM.
The target is the same in experiment [9]. Conditions: at 1 µM.
In experiment [10] the target is MAP/microtubule affinity-regulating kinase 3 (Homo sapiens) (UniProt P27448). Conditions: at 0.1 µM.
MAP/microtubule affinity-regulating kinase 3 (Homo sapiens), sequence (P27448 whole entry, looked up): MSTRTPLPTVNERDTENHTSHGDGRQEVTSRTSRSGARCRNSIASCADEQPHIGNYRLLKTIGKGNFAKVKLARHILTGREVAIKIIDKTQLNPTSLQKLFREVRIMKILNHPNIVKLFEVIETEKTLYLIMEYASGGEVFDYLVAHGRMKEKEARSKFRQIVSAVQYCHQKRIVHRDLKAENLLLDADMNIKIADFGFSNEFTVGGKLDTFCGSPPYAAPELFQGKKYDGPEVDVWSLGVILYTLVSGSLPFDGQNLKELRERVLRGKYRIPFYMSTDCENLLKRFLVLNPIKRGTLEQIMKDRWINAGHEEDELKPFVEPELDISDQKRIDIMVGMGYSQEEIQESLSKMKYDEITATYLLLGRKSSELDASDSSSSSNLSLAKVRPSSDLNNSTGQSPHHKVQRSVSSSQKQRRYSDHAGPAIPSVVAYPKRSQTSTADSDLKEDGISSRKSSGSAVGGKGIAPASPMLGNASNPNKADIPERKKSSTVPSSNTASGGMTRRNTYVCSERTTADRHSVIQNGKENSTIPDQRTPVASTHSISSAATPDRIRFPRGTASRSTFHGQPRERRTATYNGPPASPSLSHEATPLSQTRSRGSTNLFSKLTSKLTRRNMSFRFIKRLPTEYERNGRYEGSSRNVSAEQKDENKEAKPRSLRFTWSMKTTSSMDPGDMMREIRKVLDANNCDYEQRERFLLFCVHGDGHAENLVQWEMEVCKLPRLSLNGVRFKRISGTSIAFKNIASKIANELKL
Experiment [11] shares this target. Conditions: at 1 µM.
Experiment [12] addresses T2, MAP/microtubule affinity-regulating kinase 4 (Homo sapiens) (UniProt Q96L34).
T2 sequence (whole entry): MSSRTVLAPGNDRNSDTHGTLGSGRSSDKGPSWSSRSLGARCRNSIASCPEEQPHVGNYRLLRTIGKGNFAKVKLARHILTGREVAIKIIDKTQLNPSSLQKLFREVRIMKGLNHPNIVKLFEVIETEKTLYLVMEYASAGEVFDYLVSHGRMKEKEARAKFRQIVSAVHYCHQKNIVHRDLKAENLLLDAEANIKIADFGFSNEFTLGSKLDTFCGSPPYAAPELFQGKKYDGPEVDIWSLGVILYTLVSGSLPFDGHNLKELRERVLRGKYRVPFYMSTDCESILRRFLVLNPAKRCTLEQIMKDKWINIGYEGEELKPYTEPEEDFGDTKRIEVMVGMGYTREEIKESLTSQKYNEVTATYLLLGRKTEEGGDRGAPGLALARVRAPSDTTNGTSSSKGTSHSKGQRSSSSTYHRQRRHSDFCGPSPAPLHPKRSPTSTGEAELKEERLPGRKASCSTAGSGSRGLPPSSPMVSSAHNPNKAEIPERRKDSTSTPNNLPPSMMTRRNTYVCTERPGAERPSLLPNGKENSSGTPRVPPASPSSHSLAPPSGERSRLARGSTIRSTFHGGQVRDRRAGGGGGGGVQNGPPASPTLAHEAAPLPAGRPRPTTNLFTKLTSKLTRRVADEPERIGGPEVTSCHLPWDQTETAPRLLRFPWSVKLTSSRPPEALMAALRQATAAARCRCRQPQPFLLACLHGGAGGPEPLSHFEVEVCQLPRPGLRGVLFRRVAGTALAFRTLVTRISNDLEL
Conditions: at 0.1 µM.

In experiment [13] the target is T2, MAP/microtubule affinity-regulating kinase 4 (Homo sapiens). Conditions: at 1 µM.
The target of experiment [14] is Maternal embryonic leucine zipper kinase (Homo sapiens) (UniProt Q14680). Conditions: at 0.1 µM.
Maternal embryonic leucine zipper kinase (Homo sapiens), sequence (Q14680 whole entry, looked up): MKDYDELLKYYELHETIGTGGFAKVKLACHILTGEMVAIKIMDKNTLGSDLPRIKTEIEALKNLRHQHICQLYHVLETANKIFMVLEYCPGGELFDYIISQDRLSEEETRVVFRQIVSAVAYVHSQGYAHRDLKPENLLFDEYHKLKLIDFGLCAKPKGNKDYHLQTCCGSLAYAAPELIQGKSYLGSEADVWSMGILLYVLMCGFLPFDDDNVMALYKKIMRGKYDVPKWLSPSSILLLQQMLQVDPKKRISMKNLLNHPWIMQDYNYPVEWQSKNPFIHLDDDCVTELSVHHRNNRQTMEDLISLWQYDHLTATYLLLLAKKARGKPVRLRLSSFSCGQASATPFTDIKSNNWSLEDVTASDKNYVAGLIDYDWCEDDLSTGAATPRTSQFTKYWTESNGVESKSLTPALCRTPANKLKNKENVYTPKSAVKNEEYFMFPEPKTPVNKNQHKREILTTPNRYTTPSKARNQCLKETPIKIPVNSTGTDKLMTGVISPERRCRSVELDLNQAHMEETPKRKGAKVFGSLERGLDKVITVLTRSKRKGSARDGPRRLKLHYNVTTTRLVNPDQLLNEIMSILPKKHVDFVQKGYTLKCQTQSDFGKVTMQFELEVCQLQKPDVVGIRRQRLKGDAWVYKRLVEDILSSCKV
The target is the same in experiment [15]. Conditions: at 1 µM.
Experiment [16] addresses MAP kinase-interacting serine/threonine-protein kinase 1 (Homo sapiens) (UniProt Q9BUB5). Conditions: at 0.1 µM.
Experiment [17] has the same target. Conditions: at 1 µM.
Experiment [18] concerns the target MAP kinase-interacting serine/threonine-protein kinase 2 (Homo sapiens) (UniProt Q9HBH9). Conditions: at 0.1 µM.
The target is the same in experiment [19]. Conditions: at 1 µM.
Experiment [20] deals with Serine/threonine-protein kinase MARK2 (Homo sapiens) (UniProt Q7KZI7). Conditions: at 0.1 µM.
Serine/threonine-protein kinase MARK2 (Homo sapiens), sequence (Q7KZI7 whole entry): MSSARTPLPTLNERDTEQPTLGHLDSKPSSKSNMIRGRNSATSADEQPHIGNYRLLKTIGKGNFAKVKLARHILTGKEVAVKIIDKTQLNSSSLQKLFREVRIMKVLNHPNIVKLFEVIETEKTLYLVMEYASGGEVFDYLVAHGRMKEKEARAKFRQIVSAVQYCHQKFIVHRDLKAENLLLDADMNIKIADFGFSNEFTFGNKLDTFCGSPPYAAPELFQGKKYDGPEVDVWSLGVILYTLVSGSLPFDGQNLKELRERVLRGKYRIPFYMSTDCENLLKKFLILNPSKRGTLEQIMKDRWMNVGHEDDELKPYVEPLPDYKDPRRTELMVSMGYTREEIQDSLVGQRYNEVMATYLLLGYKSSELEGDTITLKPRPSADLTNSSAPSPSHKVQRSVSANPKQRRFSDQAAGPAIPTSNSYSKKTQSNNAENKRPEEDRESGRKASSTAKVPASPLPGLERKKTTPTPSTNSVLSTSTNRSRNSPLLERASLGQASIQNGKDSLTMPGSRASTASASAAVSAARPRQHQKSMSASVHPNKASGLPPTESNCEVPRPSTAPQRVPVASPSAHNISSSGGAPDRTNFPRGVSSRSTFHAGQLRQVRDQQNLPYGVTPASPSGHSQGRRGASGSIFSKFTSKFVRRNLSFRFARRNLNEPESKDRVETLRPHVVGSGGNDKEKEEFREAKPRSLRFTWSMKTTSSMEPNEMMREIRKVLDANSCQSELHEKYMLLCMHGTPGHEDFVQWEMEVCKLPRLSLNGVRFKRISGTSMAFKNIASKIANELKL

The inhibition is the drop in the measured response relative to a control, in per cent.

MAP kinase-interacting serine/threonine-protein kinase 1 (Homo sapiens), sequence (Q9BUB5 whole entry, looked up): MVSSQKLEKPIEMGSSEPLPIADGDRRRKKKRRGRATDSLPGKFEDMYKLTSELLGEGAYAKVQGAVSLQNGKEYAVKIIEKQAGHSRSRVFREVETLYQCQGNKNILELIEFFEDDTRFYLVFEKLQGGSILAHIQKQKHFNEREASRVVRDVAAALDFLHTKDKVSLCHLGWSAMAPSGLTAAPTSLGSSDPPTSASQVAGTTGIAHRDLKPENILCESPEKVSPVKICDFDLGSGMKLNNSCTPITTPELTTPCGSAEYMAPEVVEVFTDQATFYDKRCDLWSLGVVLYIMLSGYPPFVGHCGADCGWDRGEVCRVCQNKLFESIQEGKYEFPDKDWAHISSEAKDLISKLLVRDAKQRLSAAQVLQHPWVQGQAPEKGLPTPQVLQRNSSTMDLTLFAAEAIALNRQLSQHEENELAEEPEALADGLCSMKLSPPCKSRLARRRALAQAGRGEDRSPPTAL
MAP kinase-activated protein kinase 2 (Homo sapiens), sequence (P49137 whole entry, looked up): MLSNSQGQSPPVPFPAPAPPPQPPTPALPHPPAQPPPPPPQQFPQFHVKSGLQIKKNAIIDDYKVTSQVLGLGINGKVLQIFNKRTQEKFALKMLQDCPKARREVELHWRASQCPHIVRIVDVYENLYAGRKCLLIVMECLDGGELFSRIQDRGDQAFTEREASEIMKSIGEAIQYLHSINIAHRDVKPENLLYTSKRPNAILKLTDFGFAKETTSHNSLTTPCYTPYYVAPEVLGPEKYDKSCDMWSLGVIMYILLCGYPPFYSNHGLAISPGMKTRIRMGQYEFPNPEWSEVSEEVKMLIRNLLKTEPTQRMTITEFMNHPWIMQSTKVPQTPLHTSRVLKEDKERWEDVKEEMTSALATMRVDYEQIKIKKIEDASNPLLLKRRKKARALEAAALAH
Serine/threonine-protein kinase MARK1 (Homo sapiens), sequence (Q9P0L2 whole entry, looked up): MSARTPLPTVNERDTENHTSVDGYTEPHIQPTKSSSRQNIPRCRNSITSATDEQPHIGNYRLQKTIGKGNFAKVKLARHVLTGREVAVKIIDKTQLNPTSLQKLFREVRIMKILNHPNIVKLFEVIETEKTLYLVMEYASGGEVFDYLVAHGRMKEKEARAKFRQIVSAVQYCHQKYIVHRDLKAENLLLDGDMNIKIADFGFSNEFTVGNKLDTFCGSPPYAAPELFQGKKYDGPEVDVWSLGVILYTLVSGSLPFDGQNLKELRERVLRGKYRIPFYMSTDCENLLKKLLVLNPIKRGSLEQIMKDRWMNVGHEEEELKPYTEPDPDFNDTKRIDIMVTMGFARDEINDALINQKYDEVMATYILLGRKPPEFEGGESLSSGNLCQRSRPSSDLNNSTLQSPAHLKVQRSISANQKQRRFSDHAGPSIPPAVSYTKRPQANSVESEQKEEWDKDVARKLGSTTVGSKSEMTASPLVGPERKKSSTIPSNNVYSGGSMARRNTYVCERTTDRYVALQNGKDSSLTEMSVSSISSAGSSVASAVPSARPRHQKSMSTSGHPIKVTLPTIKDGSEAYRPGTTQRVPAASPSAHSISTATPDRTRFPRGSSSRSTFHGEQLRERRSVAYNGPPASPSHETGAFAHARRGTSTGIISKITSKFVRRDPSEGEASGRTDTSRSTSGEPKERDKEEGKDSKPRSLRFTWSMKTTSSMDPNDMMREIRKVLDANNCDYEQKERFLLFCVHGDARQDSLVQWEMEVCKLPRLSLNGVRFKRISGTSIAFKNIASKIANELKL
MAP kinase-interacting serine/threonine-protein kinase 2 (Homo sapiens), sequence (Q9HBH9 whole entry, looked up): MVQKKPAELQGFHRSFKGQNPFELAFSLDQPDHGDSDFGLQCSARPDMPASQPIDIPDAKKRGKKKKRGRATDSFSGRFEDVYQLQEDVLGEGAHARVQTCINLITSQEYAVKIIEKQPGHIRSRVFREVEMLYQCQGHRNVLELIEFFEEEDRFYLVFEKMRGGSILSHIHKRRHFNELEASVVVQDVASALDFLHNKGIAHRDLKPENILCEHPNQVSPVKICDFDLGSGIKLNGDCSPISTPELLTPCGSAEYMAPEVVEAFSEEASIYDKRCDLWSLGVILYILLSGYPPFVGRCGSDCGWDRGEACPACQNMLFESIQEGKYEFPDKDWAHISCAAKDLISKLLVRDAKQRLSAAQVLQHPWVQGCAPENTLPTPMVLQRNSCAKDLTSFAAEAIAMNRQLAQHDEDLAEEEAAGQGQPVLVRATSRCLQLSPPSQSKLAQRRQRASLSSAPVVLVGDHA

As for `CCn1c(-c2nonc2N)nc2ccncc21`, the inhibition in [1] is 2.7%; in experiment [2], -2.35%; in experiment [3] it was -1.48%; in [4] it was -0.18%; in experiment [5], 0.49%; in experiment [6], 0.85%. Moreover, the inhibition in [7] was 1.7%; in [8], 0.76%; in [9], -0.05%; in [10], 0.13%; in experiment [11], 1.4%; in experiment [12], 1.33%. Also, the inhibition is 2.78% in experiment [13]; -0.81% in experiment [14]; 2.39% in experiment [15]; 1.17% in [16]; 3.2% in [17]; 0.41% in experiment [18]. Besides, the inhibition is 3.51% in [19] and -1.74% in [20].
As to `Cc1nn(C)c2cc(N(C)c3ccnc(Nc4cccc(S(N)(=O)=O)c4)n3)ccc12`, the inhibition in experiment [1] came out at 8.09%; in experiment [2], 0.57%; in experiment [3] it was 0.12%; in experiment [4], 3.83%; in [5], 3.29%; in experiment [6], 8.73%. The inhibition is 11% in [7]; 3.07% in experiment [8]; 4.05% in experiment [9]; 0.92% in experiment [10]; -2.37% in experiment [11]; 1.36% in experiment [12]. Further, the inhibition is 0.82% in [13]; 4.84% in experiment [14]; 5% in experiment [15]; 1.93% in experiment [16]; 6.83% in experiment [17]; 2.38% in experiment [18]. In addition, the inhibition in experiment [19] was 7.27%; in experiment [20] it was -0.09%.
Take `CC1=C(C(=O)Nc2ccc3[nH]ncc3c2)C(c2ccc3ccccc3c2)CC(=O)N1` (configuration not stated): the inhibition in experiment [1] was 0.51%; in experiment [2], 0.76%; in experiment [3] it was -1.57%; in experiment [4] it was 0.66%; in experiment [5] it was 0.45%; in experiment [6], 0.74%. Also, the inhibition came to 2.13% in experiment [7]; 1.86% in experiment [8]; 3.48% in experiment [9]; 0.58% in experiment [10]; 4.13% in experiment [11]; 0.19% in [12]. For the same compound, the inhibition turned out to be 1.73% in [13]; 3.7% in [14]; 6.22% in experiment [15]; 3.03% in [16]; 5.77% in [17]; 1.21% in experiment [18]. The inhibition in experiment [19] is 3.81%; in experiment [20] it was -0.71%.
On to `COc1cc(C)c(NC(=O)CN(C)C)cc1Nc1nc(Nc2cccc(F)c2C(N)=O)c2cc[nH]c2n1`, for which the inhibition in experiment [1] was found to be 35%; in experiment [2], 1.99%; in [4] it was 0.89%; in experiment [5], 0.73%; in experiment [6] it was 3.1%; in experiment [7], 3.56%. The inhibition was -0.37% in experiment [8]; 1.38% in [9]; -0.27% in [10]; 0.73% in experiment [11]; -0.67% in experiment [12]; 0.75% in experiment [13]. Moreover, the inhibition in [14] is 2.85%; in experiment [15] it was 18.1%; in experiment [16], 1.46%; in [17], 0.39%; in experiment [18], 0.92%; in experiment [19], 1.25%. Besides, in experiment [20], the inhibition is -2%.
On to `Cc1cccc(-c2n[nH]cc2-c2ccc3ncccc3n2)n1`, for which the inhibition is 0.85% in experiment [1]; -5.57% in experiment [3]; 0.61% in experiment [4]; -0.07% in [5]; 0.58% in experiment [6]; 2.89% in experiment [7]. Besides, the inhibition in experiment [8] was 1%; in [9], 1.95%; in experiment [10], -0.37%; in experiment [11] it was 0.24%; in experiment [12], -0.19%; in [13] it was -0.68%. For the same compound, the inhibition in experiment [14] was determined as 1.01%; in experiment [15], 4.06%; in experiment [16], 0.44%; in experiment [17], 2.25%; in [18], 0.2%; in experiment [19], 3.14%. In experiment [20], the inhibition is -0.96%.
Take `CCCN1CCC(Oc2cc(Nc3nc(Nc4cccc(F)c4C(N)=O)c4cc[nH]c4n3)c(OC)cc2Cl)CC1`: the inhibition is 16.8% in [1]; -2.33% in [2]; -0.08% in experiment [4]; -0.66% in experiment [5]; 10.3% in experiment [6]; -0.67% in experiment [7]. Also, the inhibition was -1.22% in [8]; 2.97% in [9]; -0.83% in experiment [10]; 1.93% in experiment [11]; -0.13% in experiment [12]; 2.83% in experiment [13]. Further, the inhibition in experiment [14] came to 1.25%; in experiment [15] it was 21.2%; in [16] it was 1.13%; in experiment [17], 3.91%; in [18] it was 0.85%; in experiment [19] it was 0.99%. Also, the inhibition in experiment [20] is -0.3%.
With `CCn1c(-c2nonc2N)nc2cncc(C(=O)N3CC[C@H](N)C3)c21`, the inhibition is 8.64% in experiment [1]; 0.17% in [2]; -0.36% in [3]; 1.77% in experiment [4]; 1.78% in [5]; 3.01% in experiment [6]. The inhibition in [7] is 4.01%; in experiment [8], 4.67%; in experiment [9], 12.8%; in experiment [10] it was 3.75%; in experiment [11], 4.57%; in experiment [12] it was 2.19%. The inhibition in experiment [13] is 4.51%; in [14] it was 14.8%; in experiment [15] it was 60.6%; in experiment [16], 3.74%; in [17], 9.55%; in [18] it was 2.07%. Moreover, the figures for the inhibition in experiment [19] and in experiment [20] were 10.8% and 1.6%, respectively.
